Assay results from the supplement of paper PMC11732987, “Enantioselective OTUD7B fragment discovery through chemoproteomics screening and high-throughput optimisation” (Communications Chemistry, 2025).

Key:
Test in all cases: log2 ratio of Biotin-Ahx-Ub-VS probe labelling (fragment/DMSO); higher = less target engagement (more negative = stronger competition), active = hit call of the paper (q ≤ 0.05, log2 ratio ≤ -1)
Details in all cases: compound concentration: 200 uM; treatment time: 3 h
USP9X = USP9X (UniProt Q93008)
In short: (§1)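 HEK293T lysate (495 µg per sample, in Tris/CHAPS/IGEPAL buffer with protease inhibitors) was exposed in triplicate for 3 h to fragment at 200 µM or to vehicle, then to Biotin-Ahx-Ub-VS at 0.5 µM final for 1 h. Labelled DUBs were enriched on NeutrAvidin, digested with LysC and trypsin, and analysed by diaPASEF LC-MS/MS. Spectronaut label-free quantities were normalised to the global median, and values are average log2 ratios of fragment over vehicle from an unpaired t-test. Only proteins with ≥2 unique peptides were used.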

UniProt O00487 = target: UniProt O00487
In short: as §1

UniProt O00507 = target: UniProt O00507
In short: as §1

UniProt P51784 = target: UniProt P51784
In short: as §1

UniProt Q5T2D3 = target: T1, UniProt Q5T2D3
T1 sequence (whole entry): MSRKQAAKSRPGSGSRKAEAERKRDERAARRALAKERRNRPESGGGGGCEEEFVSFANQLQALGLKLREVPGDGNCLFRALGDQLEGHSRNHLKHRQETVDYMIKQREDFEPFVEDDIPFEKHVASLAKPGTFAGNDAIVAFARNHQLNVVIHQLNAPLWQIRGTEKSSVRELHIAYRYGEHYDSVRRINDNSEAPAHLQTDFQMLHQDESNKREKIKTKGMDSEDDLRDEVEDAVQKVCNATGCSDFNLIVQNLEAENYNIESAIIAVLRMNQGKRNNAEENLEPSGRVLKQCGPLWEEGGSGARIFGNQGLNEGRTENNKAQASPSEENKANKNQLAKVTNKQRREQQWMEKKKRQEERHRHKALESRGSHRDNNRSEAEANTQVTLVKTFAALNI
In short: as §1

UniProt Q8TE49 = target: T2, UniProt Q8TE49
T2 sequence (whole entry): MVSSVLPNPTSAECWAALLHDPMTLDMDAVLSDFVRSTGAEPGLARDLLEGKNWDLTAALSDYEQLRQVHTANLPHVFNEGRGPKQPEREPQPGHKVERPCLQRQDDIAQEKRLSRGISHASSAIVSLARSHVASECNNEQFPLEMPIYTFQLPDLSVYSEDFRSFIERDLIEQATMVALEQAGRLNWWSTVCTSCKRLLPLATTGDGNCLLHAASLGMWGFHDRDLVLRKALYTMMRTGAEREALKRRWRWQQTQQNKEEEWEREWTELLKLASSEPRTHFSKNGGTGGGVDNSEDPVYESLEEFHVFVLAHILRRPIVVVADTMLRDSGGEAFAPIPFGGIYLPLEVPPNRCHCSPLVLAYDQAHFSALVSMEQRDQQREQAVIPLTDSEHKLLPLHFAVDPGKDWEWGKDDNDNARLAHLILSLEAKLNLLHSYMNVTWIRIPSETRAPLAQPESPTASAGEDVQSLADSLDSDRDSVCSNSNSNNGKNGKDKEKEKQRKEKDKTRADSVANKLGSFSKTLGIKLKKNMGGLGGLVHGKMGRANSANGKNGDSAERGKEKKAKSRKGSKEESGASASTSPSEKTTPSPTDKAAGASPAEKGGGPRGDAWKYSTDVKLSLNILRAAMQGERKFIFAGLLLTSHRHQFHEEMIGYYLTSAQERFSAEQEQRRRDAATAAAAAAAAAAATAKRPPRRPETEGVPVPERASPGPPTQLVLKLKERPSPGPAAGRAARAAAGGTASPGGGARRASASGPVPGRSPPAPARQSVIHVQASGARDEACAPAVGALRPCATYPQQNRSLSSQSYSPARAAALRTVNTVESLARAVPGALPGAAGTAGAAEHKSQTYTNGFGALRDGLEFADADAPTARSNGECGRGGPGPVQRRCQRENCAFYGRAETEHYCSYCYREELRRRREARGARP
In short: as §1

UniProt Q9P2H5 = target: T3, UniProt Q9P2H5
T3 sequence (whole entry): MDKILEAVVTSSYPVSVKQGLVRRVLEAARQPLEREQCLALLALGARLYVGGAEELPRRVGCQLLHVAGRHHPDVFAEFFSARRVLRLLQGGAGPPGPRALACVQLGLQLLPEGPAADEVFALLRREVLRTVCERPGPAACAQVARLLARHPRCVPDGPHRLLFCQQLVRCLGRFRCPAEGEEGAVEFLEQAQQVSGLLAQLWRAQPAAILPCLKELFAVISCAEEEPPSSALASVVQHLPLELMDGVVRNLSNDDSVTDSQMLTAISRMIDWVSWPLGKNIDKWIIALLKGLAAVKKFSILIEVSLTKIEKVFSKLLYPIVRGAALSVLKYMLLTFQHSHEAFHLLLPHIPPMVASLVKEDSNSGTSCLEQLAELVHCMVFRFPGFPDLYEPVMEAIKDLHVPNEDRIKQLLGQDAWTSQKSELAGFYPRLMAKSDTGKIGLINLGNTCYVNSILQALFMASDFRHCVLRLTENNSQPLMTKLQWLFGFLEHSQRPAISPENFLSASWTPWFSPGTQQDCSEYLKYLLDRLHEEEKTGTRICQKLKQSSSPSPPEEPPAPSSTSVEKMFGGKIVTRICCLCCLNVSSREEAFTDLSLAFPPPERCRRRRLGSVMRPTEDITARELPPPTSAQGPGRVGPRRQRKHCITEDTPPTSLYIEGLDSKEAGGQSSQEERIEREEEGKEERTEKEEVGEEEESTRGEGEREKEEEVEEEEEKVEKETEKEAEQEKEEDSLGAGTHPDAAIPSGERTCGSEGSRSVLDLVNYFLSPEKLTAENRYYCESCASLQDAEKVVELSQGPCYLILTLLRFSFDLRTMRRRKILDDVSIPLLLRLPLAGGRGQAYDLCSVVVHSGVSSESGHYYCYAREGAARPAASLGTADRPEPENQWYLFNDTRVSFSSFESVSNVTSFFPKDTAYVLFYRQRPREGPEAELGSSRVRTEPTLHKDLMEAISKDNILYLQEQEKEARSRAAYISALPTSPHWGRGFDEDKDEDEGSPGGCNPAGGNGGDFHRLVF
In short: as §1

UniProt Q9UGI0 = target: T4, UniProt Q9UGI0
T4 sequence (whole entry): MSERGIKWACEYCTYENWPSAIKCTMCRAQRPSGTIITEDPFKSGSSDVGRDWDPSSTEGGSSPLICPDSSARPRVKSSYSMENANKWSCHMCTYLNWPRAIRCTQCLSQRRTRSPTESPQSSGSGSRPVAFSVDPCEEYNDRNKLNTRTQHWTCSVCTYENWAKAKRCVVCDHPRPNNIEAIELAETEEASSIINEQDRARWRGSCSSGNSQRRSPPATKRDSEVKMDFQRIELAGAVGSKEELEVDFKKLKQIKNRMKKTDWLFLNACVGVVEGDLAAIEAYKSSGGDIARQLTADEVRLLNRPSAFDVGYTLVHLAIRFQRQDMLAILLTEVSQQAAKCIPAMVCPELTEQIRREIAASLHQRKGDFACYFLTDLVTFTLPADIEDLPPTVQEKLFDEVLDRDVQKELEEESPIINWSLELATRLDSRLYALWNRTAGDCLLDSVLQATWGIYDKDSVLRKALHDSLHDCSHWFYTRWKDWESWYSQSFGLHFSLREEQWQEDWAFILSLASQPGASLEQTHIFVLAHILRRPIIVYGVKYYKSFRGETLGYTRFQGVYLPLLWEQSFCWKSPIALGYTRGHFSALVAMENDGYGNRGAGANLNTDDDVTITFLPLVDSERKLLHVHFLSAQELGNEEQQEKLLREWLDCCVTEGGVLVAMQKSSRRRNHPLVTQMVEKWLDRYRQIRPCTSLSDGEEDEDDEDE
In short: as §1

YOD1 = target: T5, YOD1 (UniProt Q5VVQ6)
T5 sequence (whole entry): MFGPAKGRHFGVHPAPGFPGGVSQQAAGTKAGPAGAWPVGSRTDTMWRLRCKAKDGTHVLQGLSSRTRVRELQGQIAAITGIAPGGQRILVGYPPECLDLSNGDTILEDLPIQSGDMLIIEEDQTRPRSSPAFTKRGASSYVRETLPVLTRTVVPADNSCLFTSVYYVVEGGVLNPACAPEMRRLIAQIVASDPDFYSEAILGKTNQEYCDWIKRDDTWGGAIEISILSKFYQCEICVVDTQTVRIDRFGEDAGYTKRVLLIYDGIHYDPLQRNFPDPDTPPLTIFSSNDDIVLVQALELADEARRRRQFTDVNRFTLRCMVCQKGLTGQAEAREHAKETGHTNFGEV
In short: as §1

Measured: log2 ratio of Biotin-Ahx-Ub-VS probe labelling

Sequence of USP9X (Q93008 whole entry, the tested form may be a part): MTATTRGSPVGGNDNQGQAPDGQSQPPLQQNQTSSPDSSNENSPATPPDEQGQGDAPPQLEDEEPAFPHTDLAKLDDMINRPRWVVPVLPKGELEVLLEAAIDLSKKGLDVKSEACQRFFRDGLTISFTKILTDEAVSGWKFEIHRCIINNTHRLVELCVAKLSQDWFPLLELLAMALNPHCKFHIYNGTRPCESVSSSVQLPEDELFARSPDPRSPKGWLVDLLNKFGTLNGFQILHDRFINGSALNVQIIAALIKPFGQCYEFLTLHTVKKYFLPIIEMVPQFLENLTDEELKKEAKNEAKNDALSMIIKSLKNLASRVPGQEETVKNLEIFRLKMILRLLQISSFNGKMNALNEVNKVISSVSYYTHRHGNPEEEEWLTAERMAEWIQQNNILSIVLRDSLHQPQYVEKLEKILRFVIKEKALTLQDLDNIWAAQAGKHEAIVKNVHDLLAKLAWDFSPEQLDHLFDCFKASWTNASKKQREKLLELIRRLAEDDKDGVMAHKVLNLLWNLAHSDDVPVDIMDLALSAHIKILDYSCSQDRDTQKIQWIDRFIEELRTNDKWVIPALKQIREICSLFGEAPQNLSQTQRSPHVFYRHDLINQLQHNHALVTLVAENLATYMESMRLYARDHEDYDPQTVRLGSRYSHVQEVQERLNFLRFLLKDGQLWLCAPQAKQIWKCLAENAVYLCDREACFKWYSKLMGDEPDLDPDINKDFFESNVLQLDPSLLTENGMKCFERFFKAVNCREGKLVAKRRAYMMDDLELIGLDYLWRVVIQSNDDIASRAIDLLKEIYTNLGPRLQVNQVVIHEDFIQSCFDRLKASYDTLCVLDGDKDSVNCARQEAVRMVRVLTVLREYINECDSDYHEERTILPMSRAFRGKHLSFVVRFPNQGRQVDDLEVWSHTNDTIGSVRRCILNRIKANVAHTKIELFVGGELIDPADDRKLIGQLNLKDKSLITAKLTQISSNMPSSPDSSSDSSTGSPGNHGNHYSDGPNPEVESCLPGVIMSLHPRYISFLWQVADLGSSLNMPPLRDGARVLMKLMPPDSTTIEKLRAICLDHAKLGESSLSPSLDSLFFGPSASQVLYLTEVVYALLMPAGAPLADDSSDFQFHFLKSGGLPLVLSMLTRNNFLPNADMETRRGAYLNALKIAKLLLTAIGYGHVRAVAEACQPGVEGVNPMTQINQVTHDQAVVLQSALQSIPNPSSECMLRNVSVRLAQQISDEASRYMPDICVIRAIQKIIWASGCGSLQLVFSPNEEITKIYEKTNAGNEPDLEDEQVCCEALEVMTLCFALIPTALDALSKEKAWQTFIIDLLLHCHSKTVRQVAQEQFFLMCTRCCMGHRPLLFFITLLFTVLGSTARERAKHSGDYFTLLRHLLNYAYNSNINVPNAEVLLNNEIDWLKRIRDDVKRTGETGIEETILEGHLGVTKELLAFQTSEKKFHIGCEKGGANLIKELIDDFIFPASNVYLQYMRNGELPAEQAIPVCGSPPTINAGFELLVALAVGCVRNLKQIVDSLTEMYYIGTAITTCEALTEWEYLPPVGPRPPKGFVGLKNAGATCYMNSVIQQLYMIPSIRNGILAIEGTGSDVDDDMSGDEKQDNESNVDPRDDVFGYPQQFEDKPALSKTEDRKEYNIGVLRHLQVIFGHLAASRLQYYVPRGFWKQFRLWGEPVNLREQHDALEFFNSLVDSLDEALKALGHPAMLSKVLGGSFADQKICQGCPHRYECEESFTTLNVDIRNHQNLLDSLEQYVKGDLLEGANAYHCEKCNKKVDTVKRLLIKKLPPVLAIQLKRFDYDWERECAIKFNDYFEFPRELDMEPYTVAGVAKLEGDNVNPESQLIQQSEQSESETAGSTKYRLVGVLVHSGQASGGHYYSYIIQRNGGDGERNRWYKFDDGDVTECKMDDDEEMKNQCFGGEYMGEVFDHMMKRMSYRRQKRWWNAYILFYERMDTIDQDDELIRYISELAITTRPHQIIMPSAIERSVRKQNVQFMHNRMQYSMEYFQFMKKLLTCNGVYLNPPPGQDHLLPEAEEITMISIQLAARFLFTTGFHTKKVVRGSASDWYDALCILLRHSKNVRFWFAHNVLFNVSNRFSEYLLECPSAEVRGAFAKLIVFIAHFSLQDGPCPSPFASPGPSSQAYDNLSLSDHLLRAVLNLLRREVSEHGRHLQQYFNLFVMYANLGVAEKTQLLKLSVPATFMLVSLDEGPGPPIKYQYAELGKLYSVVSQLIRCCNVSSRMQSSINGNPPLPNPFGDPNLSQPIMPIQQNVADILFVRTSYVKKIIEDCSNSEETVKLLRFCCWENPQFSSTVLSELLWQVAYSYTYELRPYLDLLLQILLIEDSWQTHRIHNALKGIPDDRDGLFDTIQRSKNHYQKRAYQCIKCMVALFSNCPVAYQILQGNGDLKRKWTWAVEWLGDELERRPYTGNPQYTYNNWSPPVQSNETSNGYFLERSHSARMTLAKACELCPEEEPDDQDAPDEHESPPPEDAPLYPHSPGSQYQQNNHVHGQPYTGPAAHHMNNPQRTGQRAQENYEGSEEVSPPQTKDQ
Sequence of UniProt P51784 (P51784 whole entry): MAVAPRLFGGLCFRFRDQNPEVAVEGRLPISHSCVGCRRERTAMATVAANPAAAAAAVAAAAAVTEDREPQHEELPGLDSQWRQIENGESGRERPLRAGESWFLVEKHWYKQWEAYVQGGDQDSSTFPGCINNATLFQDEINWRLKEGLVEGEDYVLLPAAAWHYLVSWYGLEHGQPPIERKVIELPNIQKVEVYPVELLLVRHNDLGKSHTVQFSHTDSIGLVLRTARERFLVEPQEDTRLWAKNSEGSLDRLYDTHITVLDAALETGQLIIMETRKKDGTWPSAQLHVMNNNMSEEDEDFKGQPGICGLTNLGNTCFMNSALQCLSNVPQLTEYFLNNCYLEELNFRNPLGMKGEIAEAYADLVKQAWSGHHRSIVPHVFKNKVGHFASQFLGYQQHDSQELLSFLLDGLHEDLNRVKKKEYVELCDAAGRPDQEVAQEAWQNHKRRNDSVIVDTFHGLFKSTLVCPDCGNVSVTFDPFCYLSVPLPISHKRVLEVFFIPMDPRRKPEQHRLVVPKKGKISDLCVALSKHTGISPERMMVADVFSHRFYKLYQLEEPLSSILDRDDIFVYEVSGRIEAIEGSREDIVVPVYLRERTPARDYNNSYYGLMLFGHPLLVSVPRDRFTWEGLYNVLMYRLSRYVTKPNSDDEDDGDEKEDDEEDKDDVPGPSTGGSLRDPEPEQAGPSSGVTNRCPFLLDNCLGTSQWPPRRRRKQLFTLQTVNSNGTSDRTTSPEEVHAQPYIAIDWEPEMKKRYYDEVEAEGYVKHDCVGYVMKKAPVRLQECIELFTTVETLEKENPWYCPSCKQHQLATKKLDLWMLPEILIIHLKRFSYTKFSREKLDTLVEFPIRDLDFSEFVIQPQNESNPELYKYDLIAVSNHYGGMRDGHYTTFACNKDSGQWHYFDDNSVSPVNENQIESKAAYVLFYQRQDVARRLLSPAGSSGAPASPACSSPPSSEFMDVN
Sequence of UniProt O00487 (O00487 whole entry): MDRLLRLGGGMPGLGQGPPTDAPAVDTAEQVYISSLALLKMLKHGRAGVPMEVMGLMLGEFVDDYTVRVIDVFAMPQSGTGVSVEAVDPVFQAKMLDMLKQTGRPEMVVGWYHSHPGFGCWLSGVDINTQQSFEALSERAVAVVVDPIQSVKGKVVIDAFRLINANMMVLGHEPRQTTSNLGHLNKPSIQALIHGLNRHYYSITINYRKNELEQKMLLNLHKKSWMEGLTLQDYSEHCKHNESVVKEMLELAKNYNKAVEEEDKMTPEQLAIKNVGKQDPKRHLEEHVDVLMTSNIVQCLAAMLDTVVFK

Cc1nnc(C(NC(=O)CCl)c2ccccc2)n1C (centres undefined)
inactive: USP9X 0.432 | UniProt O00487 0.442 | UniProt O00507 1.12 | UniProt P51784 0.68 | UniProt Q5T2D3 0.343 | UniProt Q8TE49 0.469 | UniProt Q9P2H5 0.372 | UniProt Q9UGI0 0.693 | YOD1 0.747
